Data from PubChem BioAssay (Tox21).
Values joined by “and” are separate entries in the source; they are usually repeats but may differ in a detail not shown here. Identical values can stand only once. Inconclusive results are not listed. Where a call stands in place of a potency, no number is given. Some structures have more than one record in an assay (separate samples or runs), and their calls can disagree. Active and inactive are the calls of the source. Unless noted, the call rests on the fitted dose curve; in most records, active means well fitted cell-killing curve with a large enough effect in the repeat runs; inconclusive means weak or mixed curves, or effect the other way; inactive means flat fitted curve, though single readings scatter.

System: not listed separately
Test: qHTS assay to identify small molecule agonists of the TGF-beta/Smad signaling pathway - cell viability counter screen (AID 1346829); further: nearly all actives have a fitted effect of over 45% in size; further: potency means the concentration at half of the fitted maximal effect; on activity change, negative = cytotoxicity: top concentration of the series differs between compounds
Conditions: SBE-bla HEK293T viability, CellTiter-Glo luminescence, 5 h; series mostly up to 76.8 µM; activity change, negative = cytotoxicity: at the top concentration
Method in brief: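 Tox21 qHTS format: SBE-bla HEK 293T cells treated with DMSO-dissolved compounds for 5 hr; CellTiter-Glo luminescence after 30 min at room temperature.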

SMILES | Potency | activity change, negative = cytotoxicity
Nc1ccc([N+](=O)[O-])cc1N | inactive | 
N#CCCCCC#N | inactive | 
C[N+](C)(C)CC(=O)O | inactive | 
O=S(=O)(O)C(F)(F)C(F)(F)C(F)(F)C(F)(F)C(F)(F)C(F)(F)C(F)(F)C(F)(F)F | inactive | 
CC(C)(C#N)N=NC(C)(C)C#N | inactive | 
Cl | inactive | 
CCCCCCCCCC(CC)c1ccc(S(=O)(=O)O)cc1 (stereo not given) | inactive | 
O=[N+]([O-])c1ccc(Cl)c([N+](=O)[O-])c1 | 24.5 µM (active) | 
Clc1ccc(C(Cl)(Cl)Cl)cc1 | inactive | 
CC(C)=CC1C(C(=O)OCN2C(=O)C3=C(CCCC3)C2=O)C1(C)C (stereo not given) | inactive | 
C[N+](C)(C)C | inactive | 
CCCCOCC1CO1 (stereo not given) |  | 0.961% (inactive)
ClCC(Cl)CCl | inactive | 
CCCCOCCOC(C)=O | inactive | 
NN=C(N)N | inactive | 
COP(=S)(OC)Oc1ccc(S(=O)(=O)N(C)C)cc1 | inactive | 
CCC(=O)Nc1ccc(Cl)c(Cl)c1 | inactive | 
CCC[CH2][Sn]([Cl])([CH2]CCC)[CH2]CCC | 1.55 µM (active) and 977 nM (active) | 
[Cl-].[Cl-].[Cl-].[Fe+3] | inactive | 

SMILES | Potency | activity change, negative = cytotoxicity
ClC(Cl)=C(Cl)C(Cl)=C(Cl)Cl | inactive | 
CCCCC(C#N)(Cn1cncn1)c1ccc(Cl)cc1 (stereo not given) | inactive | 
CCOP(=S)(OCC)SCSC(C)(C)C | inactive | 
C[N+](C)(C)CC(=O)[O-] | inactive | 
O=NN(c1ccccc1)c1ccccc1 | inactive | 
O=C1Nc2ccc(Cl)cc2C(c2ccccc2)=NC1O (stereo not given) | inactive | 
CCOP(=S)(OCC)SCn1c(=O)oc2cc(Cl)ccc21 | inactive | 
CC1CC(=O)O1 (stereo not given) | inactive | 
CNC(=S)S | inactive | 
C[C@]12CC[C@H]3[C@@H](CCC4=CC(=O)CC[C@@H]43)[C@@H]1CC[C@@H]2O | inactive | 
c1ccc(C2CO2)cc1 (stereo not given) | inactive | 
CCC1(c2ccc(N)cc2)CCC(=O)NC1=O (stereo not given) | inactive | 
CC(C)(c1ccccc1)c1ccc(O)c(C(C)(C)c2ccccc2)c1 | 48.5 µM (active) and 43.6 µM (active) | 
CC[n+]1c(-c2ccccc2)c2cc(N)ccc2c2ccc(N)cc21 | inactive | 
CCOP(=O)(O)OCC (tested in a mixture with another compound) | inactive and 54.5 µM (active) | 
O=C(O)c1nn(Cc2ccc(Cl)cc2Cl)c2ccccc12 | inactive | 
CC(C)(c1ccc(OCC2CO2)cc1)c1ccc(OCC2CO2)cc1 (stereo not given) | inactive | 
C[C@]12CCC(=O)C=C1CC[C@@H]1[C@@H]2CC[C@@]2(C)[C@H]1CC[C@]2(C)O | inactive | 
O=C1C(Cl)=C(Cl)C(=O)c2ccccc21 | 49.1 µM (active) and 43.6 µM (active) | 

System: not listed separately
Test: qHTS assay to identify small molecule agonists of the TGF-beta/Smad signaling pathway (AID 1346859; active means well fitted activation curve with a large enough effect in the signal ratio in the repeat runs, not every such curve was filed as active; the % refers to the signal ratio)
Conditions: SBE-bla HEK293T, TGF-beta/Smad beta-lactamase reporter, 5 h; series mostly up to 76.8 µM; activation: at the top concentration
Method in brief: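 Beta-lactamase reporter activity downstream of Smad binding elements was measured in stably transfected HEK 293T cells; compounds were incubated for 5 hr, substrate for 2 hr at room temperature.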

SMILES | Potency | activation
Nc1ccc([N+](=O)[O-])cc1N | inactive | 
N#CCCCCC#N | inactive | 
C[N+](C)(C)CC(=O)O | inactive | 
O=S(=O)(O)C(F)(F)C(F)(F)C(F)(F)C(F)(F)C(F)(F)C(F)(F)C(F)(F)C(F)(F)F | inactive | 
CC(C)(C#N)N=NC(C)(C)C#N | inactive | 
Cl | inactive | 
CCCCCCCCCC(CC)c1ccc(S(=O)(=O)O)cc1 (stereo not given) | inactive | 
Clc1ccc(C(Cl)(Cl)Cl)cc1 | inactive | 
C[N+](C)(C)C | inactive | 
CCCCOCC1CO1 (stereo not given) | inactive | 
ClCC(Cl)CCl | inactive | 
CCCCOCCOC(C)=O | inactive | 
NN=C(N)N | inactive | 
COP(=S)(OC)Oc1ccc(S(=O)(=O)N(C)C)cc1 | inactive | 
CCC(=O)Nc1ccc(Cl)c(Cl)c1 | inactive | 
[Cl-].[Cl-].[Cl-].[Fe+3] | inactive | 

SMILES | Potency | activation
ClC(Cl)=C(Cl)C(Cl)=C(Cl)Cl | inactive | 
CCCCC(C#N)(Cn1cncn1)c1ccc(Cl)cc1 (stereo not given) | inactive | 
CCOP(=S)(OCC)SCSC(C)(C)C | inactive | 
C[N+](C)(C)CC(=O)[O-] | inactive | 
O=NN(c1ccccc1)c1ccccc1 | inactive | 
O=C1Nc2ccc(Cl)cc2C(c2ccccc2)=NC1O (stereo not given) | inactive | 
CCOP(=S)(OCC)SCn1c(=O)oc2cc(Cl)ccc21 | inactive | 
CC1CC(=O)O1 (stereo not given) | inactive | 
CNC(=S)S | inactive | 
C[C@]12CC[C@H]3[C@@H](CCC4=CC(=O)CC[C@@H]43)[C@@H]1CC[C@@H]2O |  | -0.0057% [at 35.3 µM] (inactive)
c1ccc(C2CO2)cc1 (stereo not given) | inactive | 
CCC1(c2ccc(N)cc2)CCC(=O)NC1=O (stereo not given) | inactive | 
CC[n+]1c(-c2ccccc2)c2cc(N)ccc2c2ccc(N)cc21 | inactive | 
CCOP(=O)(O)OCC (tested in a mixture with another compound) |  | -2.38% (inactive)
CC(C)(c1ccc(OCC2CO2)cc1)c1ccc(OCC2CO2)cc1 (stereo not given) | inactive | 
C[C@]12CCC(=O)C=C1CC[C@@H]1[C@@H]2CC[C@@]2(C)[C@H]1CC[C@]2(C)O |  | -4.83% [at 35.3 µM] (inactive)

Biological target: Thyrotropin-releasing hormone receptor (Homo sapiens) (UniProt P34981)
Sequence (P34981 whole entry, looked up): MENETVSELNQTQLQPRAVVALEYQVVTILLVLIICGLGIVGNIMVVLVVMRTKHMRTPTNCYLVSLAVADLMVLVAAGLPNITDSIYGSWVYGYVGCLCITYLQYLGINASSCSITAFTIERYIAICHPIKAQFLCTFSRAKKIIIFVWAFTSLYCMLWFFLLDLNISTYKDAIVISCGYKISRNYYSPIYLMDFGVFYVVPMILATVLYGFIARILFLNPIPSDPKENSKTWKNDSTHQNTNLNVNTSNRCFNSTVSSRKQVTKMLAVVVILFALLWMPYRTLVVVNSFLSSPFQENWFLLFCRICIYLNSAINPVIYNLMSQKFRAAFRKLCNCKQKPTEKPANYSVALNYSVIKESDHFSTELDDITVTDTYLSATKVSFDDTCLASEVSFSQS
Test: qHTS assay to identify small molecule antagonists of the thyrotropin-releasing hormone receptor (TRHR) signaling pathway (AID 1346877; active means well fitted inhibition curve with a large enough effect in the repeat runs, not every such curve was filed as active; further: potency means the concentration at half of the fitted maximal effect)
Conditions: TRHR-HEK293, TRH-induced calcium fluorescence, antagonist mode; series mostly up to 51.3 µM; activity, negative = inhibition: at the top concentration
Method in brief: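 TRHR-expressing HEK293 cells were seeded, cultured 18 h at 37 °C, then loaded with calcium dye for 2 h. Compounds were pre-incubated 5 min at room temperature before 1 nM TRH (final) was added, and kinetic fluorescence was recorded for 3 min.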

SMILES | Potency | activity, negative = inhibition
Nc1ccc([N+](=O)[O-])cc1N | inactive | 
N#CCCCCC#N | inactive | 
CC(C)(C#N)N=NC(C)(C)C#N | inactive | 
O=[N+]([O-])c1ccc(Cl)c([N+](=O)[O-])c1 | inactive | 
Clc1ccc(C(Cl)(Cl)Cl)cc1 | inactive | 
CC(C)=CC1C(C(=O)OCN2C(=O)C3=C(CCCC3)C2=O)C1(C)C (stereo not given) | inactive | 
C[N+](C)(C)C | inactive | 
CCCCOCC1CO1 (stereo not given) | inactive | 
ClCC(Cl)CCl | inactive | 
CCCCOCCOC(C)=O | inactive | 
CCC(=O)Nc1ccc(Cl)c(Cl)c1 | inactive | 
ClC(Cl)=C(Cl)C(Cl)=C(Cl)Cl | inactive | 
CCCCC(C#N)(Cn1cncn1)c1ccc(Cl)cc1 (stereo not given) | inactive | 
O=NN(c1ccccc1)c1ccccc1 | inactive | 
CCOP(=S)(OCC)SCn1c(=O)oc2cc(Cl)ccc21 | inactive | 
CNC(=S)S | inactive | 
C[C@]12CC[C@H]3[C@@H](CCC4=CC(=O)CC[C@@H]43)[C@@H]1CC[C@@H]2O | inactive | 
c1ccc(C2CO2)cc1 (stereo not given) | inactive | 
CCC1(c2ccc(N)cc2)CCC(=O)NC1=O (stereo not given) | inactive | 
CC(C)(c1ccccc1)c1ccc(O)c(C(C)(C)c2ccccc2)c1 |  | -0.0072% (inactive)
CC[n+]1c(-c2ccccc2)c2cc(N)ccc2c2ccc(N)cc21 | inactive | 
O=C(O)c1nn(Cc2ccc(Cl)cc2Cl)c2ccccc12 | inactive | 
CC(C)(c1ccc(OCC2CO2)cc1)c1ccc(OCC2CO2)cc1 (stereo not given) | inactive | 
C[C@]12CCC(=O)C=C1CC[C@@H]1[C@@H]2CC[C@@]2(C)[C@H]1CC[C@]2(C)O | inactive | 
O=C1C(Cl)=C(Cl)C(=O)c2ccccc21 | 21.4 µM (active) and 21.3 µM (active) | 
